Design in all cases: species or system human, MV4-11 + K-562 + COLO205 + SK-N-BE2 + OVCAR-8
The test system of one experiment is ATM. As to conditions: read-out: apparent Kd, n = 1.
Another experiment concerns GAK. The settings on record: read-out: apparent Kd, n = 1.
The next experiment has as its system NLK. The settings on record: read-out: apparent Kd; compound concentrations: 100 nM and 1000 nM (sheet 'Samples'), CATDS: 0.15655838953280801; n = 1.
For another experiment, the system named is RIPK2. The settings on record: read-out: apparent Kd; compound concentrations: 100 nM and 1000 nM (sheet 'Samples'), CATDS: 0.226668000101196; n = 1.
A further experiment relates to MAPK10. The settings on record: read-out: apparent Kd; compound concentrations:100 nM and 1000 nM (sheet 'Samples'); n = 1.
A further experiment concerns MTOR. As to conditions: read-out: apparent Kd; compound concentrations:100 nM and 1000 nM (sheet 'Samples'); n = 1.
For the next experiment, the system named is MYLK3. As to conditions: read-out: apparent Kd; compound concentrations:100 nM and 1000 nM (sheet 'Samples'); n = 1.
Another experiment has as its system PIK3CA. As to conditions: read-out: apparent Kd; compound concentrations:100 nM and 1000 nM (sheet 'Samples'); n = 1.
A further experiment has as its system PLK4. The settings on record: read-out: apparent Kd; compound concentrations:100 nM and 1000 nM (sheet 'Samples'); n = 1.
The test system of another experiment is PRKACG. The settings on record: read-out: apparent Kd; compound concentrations:100 nM and 1000 nM (sheet 'Samples'); n = 1.
The test system of a further experiment is PRKAG1. As to conditions: read-out: apparent Kd; compound concentrations:100 nM and 1000 nM (sheet 'Samples'); n = 1.
The next experiment deals with PRKAG2. The settings on record: read-out: apparent Kd; compound concentrations:100 nM and 1000 nM (sheet 'Samples'); n = 1.
The test system of the next experiment is SIK2. The settings on record: read-out: apparent Kd; compound concentrations:100 nM and 1000 nM (sheet 'Samples'); n = 1.
In a further experiment the test system is TNIK. As to conditions: read-out: apparent Kd; compound concentrations:100 nM and 1000 nM (sheet 'Samples'); n = 1.
The subject of another experiment is BMP2K. The settings on record: read-out: apparent Kd; compound concentrations:100 nM and 1000 nM (sheet 'Samples'); n = 1.
For the next experiment, the system named is CDC42BPA. The settings on record: read-out: apparent Kd; compound concentrations:100 nM and 1000 nM (sheet 'Samples'); n = 1.
In another experiment the test system is CDC42BPB. As to conditions: read-out: apparent Kd; compound concentrations:100 nM and 1000 nM (sheet 'Samples'); n = 1.
In a further experiment the test system is CDC42BPG. The settings on record: read-out: apparent Kd; compound concentrations:100 nM and 1000 nM (sheet 'Samples'); n = 1.
Another experiment relates to PKN1. The settings on record: read-out: apparent Kd; compound concentrations:100 nM and 1000 nM (sheet 'Samples'); n = 1.
The subject of the next experiment is PKN2. The settings on record: read-out: apparent Kd; compound concentrations:100 nM and 1000 nM (sheet 'Samples'); n = 1.
For another experiment, the system named is PRKACA. As to conditions: read-out: apparent Kd; compound concentrations:100 nM and 1000 nM (sheet 'Samples'); n = 1.
The next experiment deals with PRKACB. The settings on record: read-out: apparent Kd; compound concentrations:100 nM and 1000 nM (sheet 'Samples'); n = 1.
The next experiment relates to PRKG1. As to conditions: read-out: apparent Kd; compound concentrations:100 nM and 1000 nM (sheet 'Samples'); n = 1.
Another experiment relates to PRKX. As to conditions: read-out: apparent Kd; compound concentrations:100 nM and 1000 nM (sheet 'Samples'); n = 1.
For another experiment, the system named is ROCK1. The settings on record: read-out: apparent Kd; compound concentrations:100 nM and 1000 nM (sheet 'Samples'); n = 1.
Another experiment deals with ROCK2. As to conditions: read-out: apparent Kd; compound concentrations:100 nM and 1000 nM (sheet 'Samples'); n = 1.
Another experiment concerns RPS6KB1. The settings on record: read-out: apparent Kd; compound concentrations:100 nM and 1000 nM (sheet 'Samples'); n = 1.
In the next experiment the test system is MAP3K1. The settings on record: read-out: apparent Kd; compound concentrations:100 nM and 1000 nM (sheet 'Samples'); n = 1.
The subject of the next experiment is MAP4K5. The settings on record: read-out: apparent Kd; compound concentrations:100 nM and 1000 nM (sheet 'Samples'); n = 1.
In a further experiment the test system is NUAK2. The settings on record: read-out: apparent Kd; compound concentrations:100 nM and 1000 nM (sheet 'Samples'); n = 1.
For a further experiment, the system named is PLK1. As to conditions: read-out: apparent Kd; compound concentrations:100 nM and 1000 nM (sheet 'Samples'); n = 1.
The next experiment relates to STK10. The settings on record: read-out: apparent Kd; compound concentrations:100 nM and 1000 nM (sheet 'Samples'); n = 1.
Where [1] appears, read: compound concentrations:100 nM and 1000 nM (sheet 'Samples').

Like-named read-outs stand apart in the source and are kept apart here.

For the compound `COc1cc(Nc2ccnc3ccc(Br)cc23)cc(OC)c1OC` [CA93.0], the potency estimated from few doses in the experiment on ATM (compound concentrations: 100 nM and 1000 nM (sheet 'Samples'), CATDS: 0.26072592490086599) is 0.205 µM; with GAK (compound concentrations: 100 nM and 1000 nM (sheet 'Samples'), CATDS: 0.73237388981335505), 0.0227 µM; in the experiment with NLK, 1.5 µM; in the experiment with RIPK2, 0.311 µM.
For the compound `COc1ccc2[nH]c3c4[nH]c5ccc(OC)cc5c4c4c(c3c2c1)C(=O)NC4=O` [GW296115X], the potency estimated from few doses was 0.204 µM in the experiment with ATM (setting [1]); 0.543 µM with GAK (setting [1]); 1.05 µM in the experiment with MAPK10; 0.741 µM in the experiment on MTOR; 0.834 µM with MYLK3; 0.254 µM with PIK3CA. For the same compound, the potency estimated from few doses is 0.581 µM in the experiment with PLK4; 0.655 µM with PRKACG; 1.55 µM in the experiment with PRKAG1; 1.67 µM with PRKAG2; 0.923 µM in the experiment with SIK2; 1.7 µM in the experiment on TNIK.
With `Cl.Cl.NC[C@H](CC1CCCCC1)NC(=O)c1cc(Br)c(-c2ccnc3[nH]ccc23)s1.NC[C@H](CC1CCCCC1)NC(=O)c1cc(Br)c(-c2ccnc3[nH]ccc23)s1` [GSK1581427A], the potency estimated from few doses with BMP2K was 0.106 µM; in the experiment with CDC42BPA, 0.119 µM; in the experiment on CDC42BPB it was 0.0452 µM; in the experiment on CDC42BPG it was 0.0137 µM; in the experiment with PKN1 it was 1.69 µM; in the experiment on PKN2, 2.31 µM. In addition, the potency estimated from few doses is 0.0209 µM in the experiment on PRKACA; 0.0402 µM with PRKACB; 0.0108 µM in the experiment with PRKG1; 0.513 µM in the experiment with PRKX; 0.0536 µM in the experiment on ROCK1; 0.0511 µM with ROCK2. Further, the potency estimated from few doses in the experiment on RPS6KB1 was 0.481 µM.
Take `C[C@@H](Oc1cc(-n2cnc3ccc(OCC4CCN(C)CC4)cc32)sc1C(N)=O)c1ccccc1C(F)(F)F` [GSK326090A]: the potency estimated from few doses is 1.9 µM with BMP2K; 1.24 µM in the experiment with MAP3K1; 0.203 µM in the experiment with MAP4K5; 0.411 µM with NUAK2; 0.0677 µM in the experiment on PLK1; 1.72 µM in the experiment on STK10.
